# DT40 TDP1 CPT: DT40-hTDP1 cell growth loss with CPT. chicken DT40 Tdp1-/-;hTDP1 cells + 20 nM CPT, ATP luminescence, 48 h. Potency, µM (series often up to 46.2 µM), for the others: at the highest dose activity change, negative = growth inhibition, most hits filed as inhibitors. hit rate 12% among 420,000; also: potency is read from the fitted curve at half-maximal effect; nearly all actives have a fitted effect of over 55% in size
#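 Chicken DT40 Tdp1-/- cells stably complemented with human TDP1 were seeded at 400 cells/well in medium containing 20 nM camptothecin, exposed to pin-transferred compounds, and grown at 37 °C for at least 48 hr. Viability was read as ATP luminescence.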
# ALOX12 inh: blocks human arachidonate 12S-lipoxygenase; Potency, µM (series often up to 108 µM), without a hit: at the highest dose activity change, negative = inhibition, most hits filed as inhibitors; purified 12hLO, xylenol orange hydroperoxide absorbance; hit rate 1.1% among 580,000; P18054; AID 1671190; also: potency is read from the fitted curve at half-maximal effect
# Target sequence (P18054 whole entry, looked up): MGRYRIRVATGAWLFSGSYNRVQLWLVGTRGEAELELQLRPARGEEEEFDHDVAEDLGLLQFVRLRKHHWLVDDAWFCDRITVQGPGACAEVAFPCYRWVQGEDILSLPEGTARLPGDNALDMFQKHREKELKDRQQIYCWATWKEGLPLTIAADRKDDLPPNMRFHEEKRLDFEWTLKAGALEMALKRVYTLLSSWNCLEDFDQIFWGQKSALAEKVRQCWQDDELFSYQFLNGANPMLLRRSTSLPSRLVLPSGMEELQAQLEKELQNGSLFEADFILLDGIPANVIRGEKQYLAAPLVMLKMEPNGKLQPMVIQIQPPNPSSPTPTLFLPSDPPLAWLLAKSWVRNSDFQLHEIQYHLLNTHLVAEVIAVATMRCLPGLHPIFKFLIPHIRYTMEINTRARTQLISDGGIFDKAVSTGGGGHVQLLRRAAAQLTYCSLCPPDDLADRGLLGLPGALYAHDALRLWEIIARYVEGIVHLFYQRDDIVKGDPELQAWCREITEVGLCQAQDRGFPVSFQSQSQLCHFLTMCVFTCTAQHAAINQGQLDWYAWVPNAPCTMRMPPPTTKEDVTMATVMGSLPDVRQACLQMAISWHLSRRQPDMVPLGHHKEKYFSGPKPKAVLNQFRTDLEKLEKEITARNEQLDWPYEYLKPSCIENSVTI
#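 Hydroperoxide product was detected by ferrous iron/xylenol orange as the 573 to 405 nm absorbance ratio. Arachidonic acid at 40 uM (final) was turned over for 30 min at room temperature by 150 nM human 12hLO, pH 7.0 Hepes buffer, after 15 min compound preincubation.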
# IL1B secr inh: blocks inflammasome-driven IL-1 beta release | THP-1 LPS/ATP IL-1B secretion, AlphaLISA, 16 h; stronger effect = lower value | activity change, % at 57.5 µM | hit rate 4.7% among 360,000 | AID 743279; in the data active = activity change below about -50%; inconclusive = mostly about -30% to -49%
#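 Secreted IL-1B measured by AlphaLISA bead assay after 16 h compound exposure of THP-1 cells; compounds (final up to 57.5 uM) added 1 h before LPS (250 ng/mL) and ATP (1.25 mM) stimulation; lower signal means less secretion.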
# TDP1 cell noCPT: qHTS for Inhibitors of human tyrosyl-DNA phosphodiesterase 1 (TDP1): qHTS in cells in absence of CPT. DT40 Tdp1-/- hTDP1 cells, no CPT, ATP luminescence, 48 h. AID 686978, 2013. hit rate 15% among 420,000. Potency, µM (doses to about 46.2 µM), for the others: at the highest dose activity change, negative = growth inhibition, actives largely listed as inhibitors; also: potency is read from the fitted curve at half-maximal effect; nearly all actives have a fitted effect of over 55% in size
#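 Camptothecin absent (DMSO only). Human TDP1-complemented DT40 knockout cells, 400 cells/well, 37 °C for minimum 48 hr; ATP measured via CellTiter-Glo, 30 min dark incubation, luminescence.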
# HT1080 IDH1KD tx: kills HT-1080 cells with IDH1 knockdown. HT-1080 IDH1 knockdown viability, ATP luminescence, 48 h. Potency, µM (series often up to 46.1 µM), without a hit: at the highest dose activity, negative = toxicity, actives largely listed as cytotoxic. hit rate 2% among 360,000. AID 686971;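 also: potency is read from the fitted curve at half-maximal effect; 0% = DMSO wells and -100% = cell-free medium wells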
#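 In this qHTS, HT-1080 cells depleted of IDH1 are exposed for 48 h at 37 °C to compound titrations. Toxicity is scored from CellTiter-Glo luminescence, with DMSO as full viability and medium alone as none.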
# HT1080NT lethal: kills 2HG-producing HT-1080-NT fibrosarcoma cells; HT-1080-NT fibrosarcoma viability, CellTiter-Glo ATP luminescence, 48 h; Potency, µM (doses to about 46.1 µM), inactives show at the highest dose activity, negative = less viability, usual class: cytotoxic; AID 686970; hit rate 1.6% among 360,000;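 also: NT is the 2HG producing partner of a matched IDH1 knockdown line; potency is read from the fitted curve at half-maximal effect; 0% = DMSO-treated cells and -100% = media-only wells without cells; nearly all actives have a fitted effect of over 55% in size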
#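 HT-1080-NT fibrosarcoma cells (2HG-overproducing), 750 cells/well in RPMI with 5% FBS, dosed after 2 h and incubated 48 h at 37C. CellTiter-Glo luminescence normalized to DMSO and no-cell wells; concentration-response curves fitted and classed.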
# * marks the source's active call; other numbers are inactive results; ? = inconclusive; / = no result given; [ ] = another dose, or the depositor's remark. Many of the other results were omitted from the sample, so hits are more common in it than they were. Unless noted, calls follow the shape of the dose curve; as a rule, active = well fitted curve in the direction sought with a large enough effect; inconclusive = small, poorly fitted or top-dose-only effect, or another doubt; inactive = no such curve, though single readings can be large; an effect the other way counts as inactive or inconclusive. Unless noted, % is scaled to controls: 0 for no effect and ±100 for the full control effect.
SMILES,DT40 TDP1 CPT,ALOX12 inh,IL1B secr inh,TDP1 cell noCPT,HT1080 IDH1KD tx,HT1080NT lethal
O=C(c1cccc(Cl)c1)N1CCC2(CC1)CC(Cc1ccccc1)=NO2,/,-9%,/,/,/,/
CCc1cccc(C)c1NC(=O)CSc1nnc(CCCOc2ccc(Cl)cc2Cl)n1C,23µM*,19%,6,15µM*,?,-22%
Oc1ccc(C[C@H]2CNC(=S)N2CC2CCCN2C[C@H](Cc2ccc(O)cc2)N2C[C@H](Cc3ccccc3)N(CCc3ccccc3)C2=S)cc1 (stereo partly specified),?,-5%,-22,21µM*,-3%,-6%
O=C(N/N=C/c1cccnc1)c1cccc(Br)c1,-12%,0%,7,0%,18%,17%
CCN1CCN(C(=O)Cn2ncc3c4ccccc4n(Cc4c(C)cc(C)cc4C)c3c2=O)CC1,?,-20%,/,16µM*,/,/
Cc1cc(C(=O)N=Nc2c(O)n(C(C)C)c3ccccc23)n[nH]1,?,-2%,-7,18µM*,1%,2%
CC(C)NC(=O)c1ccc(F)cc1I,/,32%,/,/,/,/
Cc1nnc(SCC(=O)Nc2cccc(S(=O)(=O)N(C)c3ccccc3)c2)s1,8.2µM*,-7%,11,6.5µM*,-1%,2%
CC(C)(C)c1ccc(CN2N=Nc3ccccc3S2(=O)=O)cc1,5.8µM*,?,-22,7.3µM*,?,?
Cc1cc(=O)n2[nH]c(-c3ccc(C(C)(C)C)cc3)cc2n1,18µM*,20%,-3,21µM*,?,?
O=C(CSc1c2c(nc3ccc(Cl)cc13)CCCC2)N1CCN(C(=O)c2ccco2)CC1,15µM*,-15%,-79*,21µM*,?,-28%
Nc1c(C(=O)c2ccccc2)sc(Nc2ccc(Cl)c(Cl)c2)c1C(=O)Nc1ccccc1,?,?,/,4.1µM*,/,/
CCc1ccccc1-n1cnc2cc(C(=O)NC3CCCCCC3)ccc21,?,-19%,/,23µM*,/,/
CC(C)CC(=O)Nc1n[nH]c2c1CN(C(=O)C1CCN(C)CC1)C2(C)C,/,-29%[57.4 µM],/,/,/,/
CC(C)NC(=O)NC[C@H]1O[C@@H](CC(=O)Nc2ccccc2)[C@H](O)[C@@H]1O,/,17%[176 µM],/,/,/,/
Cc1ccc(C2=Nc3ccccc3N(CC(=O)NCc3ccccc3Cl)C(=O)C2)cc1C,?,-23%,/,21µM*,/,/
CC(C)Oc1ccc(C(=O)NCC2Cc3cc(F)cc(-c4cnccn4)c3O2)cc1 (stereo unspecified),?,12%,/,?,/,/
COc1ccc(CCNC(=O)CSc2nc3nc(C)c(Cc4ccc(C)cc4)c(C)n3n2)cc1OC,?,-3%,/,21µM*,/,/
COc1ccccc1NC(=O)Nc1nc(CC(=O)Nc2ccc(F)c(F)c2)cs1,?,-18%,-69*,15µM*,11%,-7%
CN(CC1CCOCC1)C(=O)Cc1c(F)cccc1Cl,/,9%,/,/,/,/
O=c1cc(Cc2nnc(SCc3ccccc3)n2-c2ccc(Cl)cc2)[nH]c(=O)[nH]1,-3%,?,7,29%,2%,0%
CCCCN1CC(c2nc3ccccc3n2CCCCOc2cc(C)ccc2C)CC1=O (stereo unspecified),16µM*,?,/,8.2µM*,/,/
Cc1ccccc1CC(=O)NCCc1cccnc1,/,0%,/,/,/,/
O=C1OCCC1Sc1nnc(-c2ccc(F)cc2)n1Cc1ccccc1 (stereo unspecified),-25%,-2%,-2,-1%,1%,4%
O=C(O)c1cccc(-n2sc3ccccc3c2=O)c1,?,11µM*,-107*,?,-1%,-2%
SMILES,DT40 TDP1 CPT,ALOX12 inh,IL1B secr inh,TDP1 cell noCPT,HT1080 IDH1KD tx,HT1080NT lethal
O=S(=O)(c1ccccc1)N1CCC2(CCN(c3ccncc3)CC2)CC1,12µM*,-5%[57.4 µM],/,13µM*,/,/
Cc1onc(-c2cnn(C)c2NCc2ccc(C#N)cc2)c1C(=O)NC1CCOCC1,/,4%[176 µM],/,/,/,/
Brc1ccc(-c2noc(Cc3ccccc3)n2)o1,/,18%,/,/,/,/
COc1ccc(/C=C/c2c([N+](=O)[O-])c(=O)n(C)c(=O)n2C)cc1OC,-1%,-11%,-4,-13%,0%,20%
COc1cc2ccccc2cc1C(=O)N1CCN(c2nc3c(F)cccc3s2)CC1,21µM*,-23%,/,16µM*,/,/
NCc1ccc(-c2cccs2)cc1,/,27%[176 µM],/,/,/,/
CN(C)S(=O)(=O)c1cc(NC(=O)CN2CCN(c3ccccc3F)CC2)ccc1Cl,?,36%,0,21µM*,-4%,3%
Cc1ccccc1NC(=O)CCN1CCCCCC1,-4%,-13%,-21,-19%,5%,16%
CN1C(=O)C(CC(=O)N2CCCCC2)Sc2ncccc21 (stereo unspecified),/,2%,/,/,/,/
CC(C)[C@@H](N)C(=O)N1CCC2(CC1)Nc1ccccc1NC2=O,/,-18%,/,/,/,/
O=C(Nc1cccc(Cl)c1)C1=NO[C@@H]2CN(c3ccccn3)C[C@H]12,/,2%[176 µM],/,/,/,/
O=Cc1ccc(N2CCCC2)c([N+](=O)[O-])c1,-7%,-11%,0,-23%,-8%,-3%
COCCSc1ccccc1C(=O)Nc1cccnc1,-14%,22µM*,13,9%,13%,12%
Cc1ccc(OCCCC(=O)N(C)CC(=O)Nc2ccccc2Br)cc1,-13%,-4%,-55*,-18%,-16%,-12%
Cc1cccc(N2CCN(C(=S)c3ccc([N+](=O)[O-])cc3)CC2)c1,?,-27%,-14,?,5%,25%
CC(=O)Nc1ccc(S(=O)(=O)Nc2nc3ccc(C)cc3s2)cc1,2%,-8%,25,-5%,-3%,-3%
CCN1/C(=C/c2ccc3cc(C)cc(C)c3[n+]2CC)Sc2cc(C)ccc21,0.65µM*,40µM*,-97*,0.18µM*,?,7.3µM*
COc1cc(C(=O)N2CCCN(c3nc4cc(C)ccc4cc3C#N)CC2)cc(OC)c1OC,21µM*,-17%,36,?,0%,-8%
CCOCCCNC(=O)NCC12CCCC=C1NC(=O)CC2 (stereo unspecified),/,59%,/,/,/,/
